The supplement of paper PMC8728848
This excerpt belongs to a sample that is enriched for the strongest signals.

Columns and labels:
Assay in all cases: glycan array binding signal (z-score within array); higher = stronger binding
Details in all cases: glycan notation: IUPAC condensed, linker removed
Fuc(a1-2)Gal = target: Fuc(a1-2)Gal
In short: (§1)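 Glycan array data were curated from 3228 arrays in the Consortium for Functional Glycomics database and kept only where the protein sequence was available. Glycan names were converted to IUPAC-condensed notation, and columns mapping to the same glycan were averaged. The binding signal is a within-array Z-score, averaged across arrays of the same protein sequence at different concentrations or buffers and across linkers. Negative Z-scores can be read as non-binding.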

[1] = target: Fuc(a1-2)Gal(b1-4)GlcNAc(b1-2)Man(a1-3)[Fuc(a1-2)Gal(b1-4)GlcNAc(b1-2)Man(a1-6)]Man(b1-4)GlcNAc(b1-4)GlcNAc
In short: as §1

[2] = target: Fuc(a1-2)Gal6S(b1-3)GlcNAc
In short: as §1

[3] = target: Fuc(a1-2)[Gal(a1-3)]Gal(b1-3)GalNAc
In short: as §1

[4] = target: Fuc(a1-2)[Gal(a1-3)]Gal(b1-3)GalNAc(b1-3)Gal(a1-4)Gal(b1-4)Glc
In short: as §1

[5] = target: Fuc(a1-2)[GalNAc(a1-3)]Gal(b1-3)GalNAc(b1-3)Gal(a1-4)Gal(b1-4)Glc
In short: as §1

[6] = target: Fuc(a1-2)[GalNAc(a1-3)]Gal(b1-4)GlcNAc(b1-3)Gal(b1-4)GlcNAc(b1-3)Gal(b1-4)GlcNAc
In short: as §1

[7] = target: Fuc(a1-3)[Gal(b1-4)]GlcNAc(b1-2)Man(a1-3)[Fuc(a1-3)[Gal(b1-4)]GlcNAc(b1-2)Man(a1-6)]Man(b1-4)GlcNAc(b1-4)[Fuc(a1-6)]GlcNAc
In short: as §1

[8] = target: Fuc(a1-3)[Gal(b1-4)]GlcNAc(b1-3)GalNAc
In short: as §1

[9] = target: Gal(a1-3)Gal(b1-3)GlcNAc(b1-3)GalNAc
In short: as §1

[10] = target: Gal(a1-3)Gal(b1-3)[Fuc(a1-4)]GlcNAc(b1-2)Man(a1-3)[Gal(a1-3)Gal(b1-3)[Fuc(a1-4)]GlcNAc(b1-2)Man(a1-6)]Man(b1-4)GlcNAc(b1-4)GlcNAc
In short: as §1

[11] = target: Gal(a1-3)Gal(b1-4)GlcNAc(b1-6)GalNAc
In short: as §1

[12] = target: Gal(b1-3)GlcNAc(b1-3)Gal(b1-3)GlcNAc
In short: as §1

[13] = target: Gal(b1-3)GlcNAc(b1-3)Gal(b1-4)GlcNAc
In short: as §1

[14] = target: Gal(b1-3)GlcNAc(b1-3)Gal(b1-4)GlcNAc(b1-2)[Gal(b1-3)GlcNAc(b1-3)Gal(b1-4)GlcNAc(b1-6)]Man(a1-6)[Gal(b1-3)GlcNAc(b1-3)Gal(b1-4)GlcNAc(b1-2)Man(a1-3)]Man(b1-4)GlcNAc(b1-4)[Fuc(a1-6)]GlcNAc
In short: as §1

[15] = target: Gal(b1-3)GlcNAc(b1-3)Gal(b1-4)GlcNAc(b1-3)Gal(b1-4)GlcNAc(b1-2)[Gal(b1-3)GlcNAc(b1-3)Gal(b1-4)GlcNAc(b1-3)Gal(b1-4)GlcNAc(b1-6)]Man(a1-6)[Gal(b1-3)GlcNAc(b1-3)Gal(b1-4)GlcNAc(b1-3)Gal(b1-4)GlcNAc(b1-2)Man(a1-3)]Man(b1-4)GlcNAc(b1-4)[Fuc(a1-6)]GlcNAc
In short: as §1

[16] = target: Gal(b1-3)GlcNAc(b1-3)Gal(b1-4)GlcNAc(b1-6)[Gal(b1-3)GlcNAc(b1-3)]Gal(b1-4)Glc
In short: as §1

[17] = target: Gal(b1-3)[Neu5Ac(b2-6)]GalNAc
In short: as §1

[18] = target: Gal(b1-4)GlcNAc(b1-2)Man(a1-3)Man(b1-4)GlcNAc(b1-4)GlcNAc
In short: as §1

[19] = target: Gal(b1-4)GlcNAc(b1-2)[Gal(b1-4)GlcNAc(b1-4)]Man(a1-3)[GlcNAc(b1-4)][Gal(b1-4)GlcNAc(b1-2)[Gal(b1-4)GlcNAc(b1-6)]Man(a1-6)]Man(b1-4)GlcNAc(b1-4)GlcNAc
In short: as §1

[20] = target: Gal(b1-4)GlcNAc(b1-3)Gal(b1-4)GlcNAc(b1-2)Man(a1-3)[Gal(b1-4)GlcNAc(b1-3)Gal(b1-4)GlcNAc(b1-2)Man(a1-6)]Man(b1-4)GlcNAc(b1-4)[Fuc(a1-6)]GlcNAc
In short: as §1

[21] = target: Gal(b1-4)GlcNAc(b1-3)Gal(b1-4)GlcNAc(b1-2)[Gal(b1-4)GlcNAc(b1-3)Gal(b1-4)GlcNAc(b1-6)]Man(a1-6)[Gal(b1-4)GlcNAc(b1-3)Gal(b1-4)GlcNAc(b1-2)Man(a1-3)]Man(b1-4)GlcNAc(b1-4)GlcNAc
In short: as §1

[22] = target: Gal(b1-4)GlcNAc(b1-3)Gal(b1-4)GlcNAc(b1-2)[Gal(b1-4)GlcNAc(b1-3)Gal(b1-4)GlcNAc(b1-6)]Man(a1-6)[Gal(b1-4)GlcNAc(b1-3)Gal(b1-4)GlcNAc(b1-2)Man(a1-3)]Man(b1-4)GlcNAc(b1-4)[Fuc(a1-6)]GlcNAc
In short: as §1

[23] = target: Gal(b1-4)GlcNAc(b1-6)Gal(b1-4)GlcNAc
In short: as §1

[24] = target: Gal(b1-4)GlcNAc(b1-6)[Gal(b1-4)GlcNAc(b1-3)]GalNAc
In short: as §1

[25] = target: Gal3S(b1-4)[Fuc(a1-3)]Glc6S
In short: as §1

[26] = target: Gal3S(b1-4)[Fuc(a1-3)]GlcNAc6S
In short: as §1

B1: LlpA (Burkholderia cenocepacia) (protein)
chain: MGSSHHHHHHSSGLVPRGSHKILGSNETLSAGNVVYSDNGQYHLAMQTDGNLVVYGPTGAVWQSQTSGSGGNRAVMQGDGNLVIYRADNTAAWSSKTAHPGAFLAVQDDGNVVIYWPRPAWASNTSDPATQQSAESKYLASGSTMSAGQTVTVAQYMLVFQADGNLVLYKNGGNPIWSTGTQGKGATYAVMQSDGNFVIYAGSTALWSTKTNGANGAQLVLQSDGNLVIYAPTAAWSTKFGLVTAPTSTSTSNNGPGSGICVGVCPPHPLNGNPFSPVGVGTTGLGFPTPGYPGAAF
Fuc(a1-2)Gal
  glycan array binding signal (z-score): 1.82
[1]
  glycan array binding signal (z-score): -0.314
[2]
  glycan array binding signal (z-score): 0.167
[3]
  glycan array binding signal (z-score): 0.017
[4]
  glycan array binding signal (z-score): -0.361
[5]
  glycan array binding signal (z-score): -0.271
[6]
  glycan array binding signal (z-score): 1.26
[7]
  glycan array binding signal (z-score): 2.08
[8]
  glycan array binding signal (z-score): 0.159
[9]
  glycan array binding signal (z-score): -1.16
[10]
  glycan array binding signal (z-score): 1.1
[11]
  glycan array binding signal (z-score): 0.692
[12]
  glycan array binding signal (z-score): -0.418
[13]
  glycan array binding signal (z-score): -0.526
[14]
  glycan array binding signal (z-score): 1.84
[15]
  glycan array binding signal (z-score): 0.703
[16]
  glycan array binding signal (z-score): 1.7
[17]
  glycan array binding signal (z-score): -0.687
[18]
  glycan array binding signal (z-score): 1.84
[19]
  glycan array binding signal (z-score): 0.349
[20]
  glycan array binding signal (z-score): 2.46
[21]
  glycan array binding signal (z-score): 0.339
[22]
  glycan array binding signal (z-score): 1.91
[23]
  glycan array binding signal (z-score): -0.14
[24]
  glycan array binding signal (z-score): 1.6
[25]
  glycan array binding signal (z-score): 1.83
[26]
  glycan array binding signal (z-score): 0.427
